Assay results published in the supplement of paper PMC11634586.

Each compound was assayed on NCI-H1688 (assay: inhibition of cell viability relative to untreated control (fraction); higher = stronger growth inhibition, active = 0.5 or more). Details: 30 µM; 24 h.
Procedure, shortened: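 Compounds from a natural compound library (TargetMol) were tested at 30 µM on NCI-H1688 small cell lung cancer cells for 24 h at 37°C under 5% CO2. Cell Counting Kit-8 absorbance at 450 nm, read in triplicate, gave the viability. The values express inhibition of cell viability as a fraction relative to untreated cells.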
In the case of `CC1(C)CCC[C@]2(C)[C@H]3CC(=O)O[C@]3(C)CC[C@@H]12` [Sclareolide], the “inhibition of cell viability” value is reported as 0.206 (inactive). With `CC(C)=CCC[C@](C)(O[C@@H]1O[C@H](CO)[C@@H](O)[C@H](O)[C@H]1O)[C@H]1CC[C@]2(C)[C@@H]1[C@H](O)C[C@@H]1[C@@]3(C)CC[C@H](O[C@@H]4O[C@H](CO)[C@@H](O)[C@H](O)[C@H]4O[C@@H]4O[C@H](CO)[C@@H](O)[C@H](O)[C@H]4O)C(C)(C)[C@@H]3CC[C@]12C` [Ginsenoside Rd] the “inhibition of cell viability” value was 0.03 (inactive). `COc1cc(/C=C/C(=O)CC(=O)/C=C/c2ccc(O)c(OC)c2)ccc1O` [Curcumin] was tested, and the “inhibition of cell viability” value was 0.315 (inactive). For `CC(C)(CO)[C@@H](O)C(=O)NCCCO` [Dexpanthenol], the “inhibition of cell viability” value was -0.126 (inactive). For `N[C@@H](Cc1cc(I)c(Oc2ccc(O)c(I)c2)c(I)c1)C(=O)O` [Lyothyronine], the “inhibition of cell viability” value was 0.0198 (inactive). In the case of `Cc1ncc(CSSCc2cnc(C)c(O)c2CO)c(CO)c1O` [Pyrithioxin], the “inhibition of cell viability” value is reported as 0.0153 (inactive). `NCCCNCCCCNCCCN` [Spermine] was tested, and the “inhibition of cell viability” value was -0.283 (inactive). For `C=CCc1ccc(O)c(-c2cc(CC=C)ccc2O)c1` [Magnolol], the “inhibition of cell viability” value was -0.288 (inactive).
